Structures are written as SMILES. Several values for one entry are separate records, joined by “and”; a condition that tells them apart may be missing. Equal entries are not always repeated. Out of some 410,000 compounds screened, about 7,200 (1.8%) were called active. Entries that show only a call come without a potency. Another 7% or so got no clear call; they are omitted. The sample as a whole holds a higher share of actives than the screen did. Unmarked numbers belong to inactive results. Calls come from the whole dose curve; as a rule, active = well fitted activation curve with a large enough effect; inconclusive = small, poorly fitted or top-dose-only effect, or another doubt; inactive = no such curve, though single readings can be large or run the other way.
Potency is the fitted concentration of half-maximal effect.

This assay is described as follows: qHTS of TDP-43 Inhibitors. Note: nearly all actives have a fitted effect of over 50% in size. As to conditions: TDP-43 expressing yeast growth rescue, BacTiter-Glo, 24 h; series mostly up to 46.1 µM. A digest of the protocol: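 Cell-based yeast growth screen: TDP-43 expression induced in galactose, inoculum OD600=0.02 after raffinose pregrowth to mid-log. Read-out BacTiter-Glo luminescence at 24 hr, 30 deg C; inhibition of toxicity seen as signal increase.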
Background: In qHTS, concentration-response curves come from the screen itself.
In the case of `COc1ccc(CNC(=O)CSc2n[nH]c(-c3ccc(F)cc3)n2)cc1`, the Potency result is “inactive”.

Regarding `CCCCN(C)c1nnc(NC(=O)Nc2ccc(Br)c(C)c2)s1`, the growth rescue (activation) is 22.1% [at 9.22 µM].

For the molecule `CC(C)CC(N=C1NC(C)(C)Cc2ccccc21)C(=O)O` (stereo unspecified), the Potency result is “inactive”.

Consider `CN(C)c1ccc(-c2nnc(-c3cccnc3)o2)cc1`, for which the Potency was 10 µM (active).

For `Cc1ccc(C(=O)N2c3ncnn3C3(CCCCC3)[C@@H]3CCCC[C@@H]32)cc1`, the Potency was 22.4 µM (active).

In the case of `CCOc1ccc(-n2c(C)nc3c(cnn3-c3ccc(C)cc3)c2=O)cc1`, the Potency result is “inactive”.

`COCCCNc1ccn2nc(-c3ccc(CC(C)C)cc3)cc2n1`: the Potency is 17.8 µM (active).

For the molecule `Cc1nc2ccc(C(=O)N3CCSCC3)cc2s1`, the Potency entry is “inactive”.

Take `CCOc1ccc(C(=O)Nc2ccc3nc4c(c(Nc5ccccc5OC)c3c2)CCCC4)cc1`: the Potency entry is “inactive”.

On to `COc1ccc(CNC(=O)c2cc3c(=O)[nH]c4ccccc4c3s2)cc1`, for which the Potency entry is “inactive”.

As to `Cc1cc(=O)n(CC(=O)Nc2cccc([N+](=O)[O-])c2)c(-n2nc(C)cc2C)n1`, the Potency entry is “inactive”.

`Cc1c(Cl)cccc1NC(=O)C(=O)NCCc1csc2nc(-c3ccccc3F)nn12`: the Potency entry is “inactive”.

On to `COc1ccccc1CCNC(=O)c1cccn1-c1nnc(N2CCCCC2)s1`, for which the Potency result is “inactive”.

Turning to `N/C(=N\OC(=O)CCc1ccccc1)c1cccnc1`, the Potency result was “inactive”.

For `CCOc1ccc(CNC(=O)C2CCCN(S(=O)(=O)N(CC)c3ccc(OCC)cc3)C2)cc1` (stereo unspecified), the Potency entry was “inactive”.

Take `COc1ccccc1-c1cc2nc(C)c(CCC(=O)NC3CCCCC3)c(C)n2n1`: the Potency entry is “inactive”.

As for `Cc1cc2nc(-c3ccc(F)cc3)c(Cc3ccsc3)n2c(C)c1Br`, the Potency result is “inactive”.

With `Cc1ccc(CSc2nc3ccsc3c(=O)n2CCC(C)C)cc1`, the Potency entry is “inactive”.

As to `Cc1ccc(S(=O)(=O)n2nc(-c3ccc(Cl)cc3)nc2NCc2ccccc2)cc1`, the Potency entry is “inactive”.

`O=C(c1ccc(Cl)cc1)n1nc(-c2cccnc2)nc1NCc1ccc(F)cc1`: the Potency entry is “inactive”.

For the molecule `Cc1n[nH]c(C)c1S(=O)(=O)N1CCCC(C(=O)NCC2COc3ccccc3O2)C1` (stereo unspecified), the Potency result was “inactive”.

Turning to `CCc1ccccc1OCCSc1nc(-c2cccs2)nc2cc(=O)[nH]n12`, the Potency entry is “inactive”.

Consider `Cc1ccc(/C=N/NC(=O)Cn2ccc(C(F)(F)F)n2)o1`, for which the Potency entry was “inactive”.

Consider `Cc1ccc(Nc2nc3ccccc3nc2-n2nc(C)cc2C)c(Cl)c1`, for which the Potency entry was “inactive”.

As for `COc1cc([N+](=O)[O-])ccc1NC(=O)COC(=O)CCOc1ccc(C)cc1`, the Potency was 17.8 µM (active).

As to `Oc1ccc(-c2nncn2-c2ccccc2)cc1`, the Potency entry is “inactive”.

Consider `COc1cccc(N2CCN(S(=O)(=O)c3ccc4c(c3)CCCN4C(C)=O)CC2)c1`, for which the Potency result is “inactive”.

On to `COc1ccc(CNC(=O)CSCc2nc(-c3ccccc3F)oc2C)cc1`, for which the Potency entry is “inactive”.

Regarding `O=C(OCc1ccc(-c2ccccc2)cc1)c1cccc(O)c1`, the Potency result is “inactive”.

Consider `CC(C)CC(=O)NC(=S)NNC(=O)c1cccc([N+](=O)[O-])c1`, for which the growth rescue (activation) was -4.92% [at 9.22 µM].

For the molecule `COc1ccc(S(=O)(=O)Nc2ccc(O)c(Sc3nc4ccccc4s3)c2)cc1`, the Potency was 31.6 µM (active).

As for `CC(=O)Nc1cc(C(=O)NCc2ccc(F)cc2)ccc1Sc1ccc(F)cc1`, the Potency is 31.6 µM (active).

Take `Cc1c(Cl)cccc1-c1ccc(CNCCCSc2nnnn2C)o1`: the growth rescue (activation) is 0% [at 9.22 µM].

As to `COc1ccc(OC)c(CNC(=O)Cn2nc(C)c3c(C)n(-c4ccccc4)nc3c2=O)c1`, the Potency entry was “inactive”.

For the molecule `Cc1cccc(Cn2c(CN3CCC(C(=O)NCc4ccccc4Cl)CC3)cc3ccccc32)c1`, the Potency entry was “inactive”.

For `Cc1ccc(F)cc1NC(=O)CCSc1nc(-c2ccco2)cc(C(F)(F)F)n1`, the Potency entry is “inactive”.

With `COc1ccccc1OCCCn1c(-c2ccc(Cl)cc2)nc2ccccc2c1=O`, the Potency result was “inactive”.

As for `Cc1ccccc1N1CC(C(=O)Nc2ccc3c(c2)OCO3)CC1=O` (stereo unspecified), the Potency entry is “inactive”.

Regarding `COc1ccc(C)cc1S(=O)(=O)NCCc1ccccc1`, the Potency entry was “inactive”.

`S=c1[nH]nc2c3c4c(sc3ncn12)CCCC4`: the Potency is 4.47 µM (active).

Turning to `O=S(=O)(c1ccc(Br)cc1)c1nnn2c1nc(NC1CCCCCC1)c1sccc12`, the Potency result was “inactive”.

For the molecule `NS(=O)(=O)c1ccc(NC(=O)C(=O)Nc2ccc3nc4n(c(=O)c3c2)CCCCC4)cc1`, the Potency entry is “inactive”.

Take `CCOc1ccc(N(Cc2ccccc2)C(=O)c2nc(SCC)ncc2Cl)cc1`: the Potency result was “inactive”.

In the case of `Cc1ccc(NC(=O)CSc2nc3c(c(=O)[nH]2)CN(Cc2ccc4c(c2)OCO4)CC3)cc1C`, the Potency result was “inactive”.

Regarding `CCCSc1nc2sc3c(c2c(=O)n1-c1cccc(Br)c1)CC(C)(C)OC3`, the Potency entry was “inactive”.

Take `COc1ccc(C2=NS(=O)(=O)N(C)C(C(=O)N(C)Cc3ccccc3)=C2)cc1`: the Potency entry is “inactive”.

Regarding `O=C(O)c1cc([N+](=O)[O-])c(Nc2cccc3ccccc23)c([N+](=O)[O-])c1`, the Potency was 11.2 µM (active).

Turning to `CCc1cc2c(cc3c(=O)n(CC(=O)NCc4cccc(Cl)c4)nc(CC)n32)s1`, the Potency result is “inactive”.

As for `CC(NC(=O)c1cc2c(=O)n3ccccc3nc2n(C(C)C)c1=N)c1ccccc1` (stereo unspecified), the Potency entry is “inactive”.

Consider `CCOc1ccc(OCC)c(Nc2nc3ccccc3n3nnnc23)c1`, for which the Potency entry was “inactive”.

With `Cc1ccc(-c2ccc(CN3C(C(C)C)C(=O)N(Cc4cn(CCC5OCCCO5)nn4)CCS3(=O)=O)cc2)cc1` (stereo unspecified), the Potency was 35.5 µM (active).

As to `COC(=O)N/N=C/c1ccc(-c2ccc(Cl)c(Cl)c2)o1`, the Potency was 12.6 µM (active).

Consider `CCc1ccc(NC(=O)C2CCCN2S(=O)(=O)c2ccc3nc(-c4ccccc4)[nH]c3c2)cc1` (stereo unspecified), for which the Potency entry was “inactive”.

For `Cc1ccc(NC(=O)C2CC(c3ccc(F)cc3)=NO2)cc1` (stereo unspecified), the Potency result was “inactive”.

Consider `O=C(Nc1nnc(-c2ccc(Cl)cc2)o1)c1ccccc1Br`, for which the Potency was 7.08 µM (active).

Turning to `CCN1CCc2nc3sc(C(=O)Nc4ccccc4OC(F)(F)F)c(N)c3cc2C1`, the Potency entry is “inactive”.

Regarding `COc1ccccc1CNC(=O)CCCn1c(=O)c2ccccc2n(CC(=O)Nc2ccc(C)cc2Cl)c1=O`, the Potency entry was “inactive”.

For the molecule `O=C(CSC1=NCCS1)Nc1nc(-c2ccccc2)cs1`, the Potency is 22.4 µM (active).

In the case of `CCCC(=O)N1CCC1(C)C(=O)NS(=O)(=O)c1ccc(Cl)cc1` (stereo unspecified), the Potency result is “inactive”.

`COc1ccc2oc(C(=O)NCC(Cc3ccccc3)N(C)C)c(C)c2c1` (stereo unspecified): the Potency result is “inactive”.

In the case of `CCC(c1nnnn1-c1ccc2c(c1)OCCO2)N1CCN(c2ccc(C(F)(F)F)cn2)CC1` (stereo unspecified), the Potency is 22.4 µM (active).

Turning to `CC1CCc2noc(NC(=O)c3ccc([N+](=O)[O-])cc3)c2C1` (stereo unspecified), the Potency result is “inactive”.

In the case of `CCN(C(=O)Cn1c(=O)nc(-c2ccccc2)c2cc(Cl)ccc21)c1cccc(C)c1`, the Potency entry was “inactive”.

Regarding `CSc1ccccc1-c1nnc(NC(=O)c2ccc3c(c2)OCCO3)o1`, the Potency entry was “inactive”.

For `Cc1cccc(OCCCC(=O)Nc2sc3c(c2C(N)=O)CCC(C)C3)c1` (stereo unspecified), the Potency entry was “inactive”.

As for `Cc1ccc(C)c(N2CCN(C(c3ccccc3)c3nnc(-c4ccccc4)o3)CC2)c1` (stereo unspecified), the Potency result is “inactive”.

In the case of `Cc1ccc2c(c1)N(C(=O)CCC(=O)NCc1ccccc1F)CC(C)O2` (stereo unspecified), the Potency entry was “inactive”.

On to `Cc1ccc2cc(/C=N/NC(=O)[C@@H]3CCCN3)c(Cl)nc2c1`, for which the Potency is 4.47 µM (active).

As to `COc1cccc(C(=O)NCc2ccc3c(c2)CCN3C(=O)c2ccncc2)c1`, the Potency entry is “inactive”.

With `Cn1c(=O)c(C(=O)Nc2ncccn2)c(O)c2ccccc21`, the Potency result is “inactive”.

For the molecule `CN(C)C(CNC(=O)CCCOc1ccccc1)c1ccco1` (stereo unspecified), the Potency result is “inactive”.

Turning to `Cc1cc(C)cc(OCC(=O)Nc2nc(-c3ccc(F)cc3)ns2)c1`, the Potency result was “inactive”.

As to `CCOc1cc(/C=N/Nc2cc(C)nc3ccc(C)cc23)ccc1O`, the Potency is 15.8 µM (active).

For `O=C(/C=C/c1ccc(Cl)c([N+](=O)[O-])c1)c1cccnc1`, the Potency is 3.16 µM (active).

Take `COc1cc2[nH]c(=O)n(Cc3ccc(C(=O)NCc4ccc(C)cc4)cc3)c(=O)c2cc1OC`: the Potency entry is “inactive”.

In the case of `Cc1cc(OC(=O)c2ccc(OC(C)C)cc2)c([N+](=O)[O-])c(=O)[nH]1`, the Potency is 22.4 µM (active).

Regarding `CC(C)c1ccc(NC(=O)C2CCN(c3nc(-c4ccc(C(C)C)cc4)no3)CC2)cc1`, the Potency entry is “inactive”.

`Cc1c(NC(=O)CCC2CCCCC2)cc(C(=O)N2CCOCC2)cc1[N+](=O)[O-]`: the Potency result is “inactive”.

In the case of `CCc1ccccc1NC(=O)CSc1nnc(-c2ccccc2)c(-c2ccccc2)n1`, the Potency entry was “inactive”.

Turning to `CCc1ccc(NC(=O)c2sc3nc4c(cc3c2N)CN(CC)CC4)cc1`, the Potency entry is “inactive”.

On to `CC(Cc1cccs1)N(Cc1ccc(Cl)cc1)C(=O)c1ccncc1` (stereo unspecified), for which the Potency is 35.5 µM (active).

In the case of `Cc1onc(-c2ccccc2)c1C(=O)N1CCN(S(=O)(=O)c2ccccc2C(F)(F)F)CC1`, the Potency was 15.8 µM (active).

In the case of `CCC(C)N(C(=O)CSc1ncnc2c1cnn2-c1ccccc1)C1CCS(=O)(=O)C1` (stereo unspecified), the Potency entry is “inactive”.

Take `O=C(Oc1cccc(C(=S)N2CCOCC2)c1)c1cccc(Cl)c1`: the Potency is 12.6 µM (active).

With `Cc1cc(NC(=O)C2CCC(CNS(=O)(=O)c3ccc(Br)s3)CC2)ccc1Br` (stereo unspecified), the Potency entry is “inactive”.

As to `CCNC(=O)c1cnn(-c2ccccc2)c1-c1ccccc1`, the Potency result was “inactive”.

Turning to `CC(=O)Nc1ccc(NC(=O)CSc2nnnn2-c2ccccc2F)cc1`, the Potency entry was “inactive”.

As for `Cc1nc(-c2ccc(F)cc2)c(CC(=O)N2CCN(S(=O)(=O)c3ccc(F)cc3)CC2)s1`, the Potency entry is “inactive”.

In the case of `CCOC(=O)c1c(NC(=O)COc2cc(C)ccc2C(C)C)sc(C)c1C`, the Potency entry is “inactive”.

With `Cc1ccc(-c2nc(CSCC(=O)NC3CCN(Cc4ccccc4)CC3)c(C)o2)cc1`, the Potency result was “inactive”.

In the case of `Cc1nc(NC(=O)c2ccc3c(c2)OCCO3)ccc1Br`, the Potency is 12.6 µM (active).

Turning to `Oc1c(C(c2ccccc2Cl)N2CCOCC2)sc2nc(-c3ccco3)nn12` (stereo unspecified), the Potency result was “inactive”.

As for `CCS(=O)(=O)c1ncc(N(Cc2ccc(F)cc2)Cc2ccco2)c(C(=O)Nc2cc(C)ccc2C)n1`, the Potency entry was “inactive”.

For the molecule `CCOC(=O)c1ccc(-n2c(CCC(=O)O)ccc2-c2ccccc2)cc1`, the Potency is 25.1 µM (active) and 35.5 µM (active).

With `COc1ccc(CC(=O)Nc2nnc3n2CCS3)cc1OC`, the Potency result is “inactive”.

Take `COc1ccc(-c2cn3c(C)c(C(=O)Nc4cc(C)cc(C)c4)sc3n2)cc1`: the Potency entry is “inactive”.

The values are drawn from PubChem BioAssay AID652104 (National Center for Advancing Translational Sciences (NCATS), 2013).
